In PubChem BioAssay (NCATS):
Inconclusive results are not listed. Where a call stands in place of a potency, no number is given. Calls of active or inactive are those of the source. The call rests on the fitted dose curve.

Experiment: Cytotoxicity counterscreen for inhibitors of SARS-CoV-2 cell entry (AID 1645845); further: nearly all actives have a fitted effect of over 50% in size
Settings: cell viability (SARS-CoV-2 entry assay cells); series mostly up to 57.1 µM
Method in brief: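 HEK293-ACE2 cells (Expi293F stably expressing human ACE2) seeded overnight, then compound for 1 h plus 48 h at 37C. Viability as ATP content by luminescence; normalized to wells with cells and media-only wells.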
Potency means the concentration at half of the fitted maximal effect.

| Structure (SMILES) | Potency |
| --- | --- |
| Cc1c(C(=O)Nc2cccc(C(F)(F)F)c2)cc(-c2ccccc2)n1CCCN1CCOCC1 | inactive |
| CCN1CCN(C(=O)Cc2ccc(Nc3ncc(F)c(Nc4ccc(C(=O)Nc5ccccc5Cl)cc4)n3)cc2)CC1 | 22.4 µM (active) |
| CCNC(=O)C[C@@H]1N=C(c2ccc(Cl)cc2)c2cc(OC)ccc2-n2c(C)nnc21 | inactive |
| O=S(=O)(CC1CS1)c1ccc(Oc2ccccc2)cc1 (stereo not drawn) | inactive |
| Clc1ccccc1C(c1ccccc1)(c1ccccc1)n1cccn1 | inactive |
| O=C(N[C@@H](COc1ccc2[nH]c(=O)[nH]c2c1)c1ccccc1)c1cccn(Cc2ccc(F)c(F)c2)c1=O | inactive |
| CN1CCN(c2ccc([N+](=O)[O-])c3no[n+]([O-])c23)CC1 | inactive |
| C[C@]12CC[C@H]3[C@@H](CCC4=CC(=O)CC[C@@]43C)[C@H]1CC[C@H]2OC(=O)CCC1CCCC1 | inactive |
